# Measurements taken from the antibiotic and cytotoxicity screens of Wong et al. (2023).
# The whole screen tested about 39,000 compounds, of which about 500 (1.3%) were called active. Many of the other results were omitted from the sample, so actives are more common in it than they were.
# System: S. aureus RN4220
# Assay: growth inhibition call (relative growth <= 0.2)
# Settings: 50 µM
row,Compound,growth inhibition call
1,COc1c(C)c2c(c(O)c1CC=C(C)CCC(=O)O)C(=O)OC2,inactive
2,CO[C@@H]1CN(C)C(=O)c2ccc(NC(=O)C3CC3)cc2OC[C@H](C)N(C(=O)Cc2ccccn2)C[C@H]1C,inactive
3,C[C@H]1CN([C@@H](C)CO)C(=O)CCCn2cc(nn2)CO[C@@H]1CN(C)C(=O)Nc1ccc(C(F)(F)F)cc1,inactive
4,CC(=O)O,inactive
5,O=C(C[C@@H]1C=C[C@@H](NS(=O)(=O)c2ccc(F)cc2)[C@H](CO)O1)N1CCC(Cc2ccccc2)CC1,inactive
6,C[C@@H](OC[C@@]1(c2ccccc2)CC[C@]2(CCC(=O)N2)CN1)c1cc(C(F)(F)F)cc(C(F)(F)F)c1,active
7,O=C(O)[C@H](O)c1ccccc1,inactive
8,CCCC#Cc1cnc2c(c1)C(=O)N([C@@H](C)CO)C[C@H](C)[C@@H](CN(C)C(=O)c1ccc3c(c1)OCO3)O2,inactive
9,O=C1OCCN/C1=C/C(=O)c1ccccc1,inactive
10,COc1ccc(NC(=O)N(C)C[C@@H]2OCCCC[C@@H](C)Oc3ccc(NS(=O)(=O)c4ccccc4)cc3C(=O)N([C@@H](C)CO)C[C@@H]2C)cc1,inactive
11,C=CCOC(=O)[C@H]1[C@@H]2C(=O)O[C@@H](c3ccccc3)[C@@H](c3ccccc3)N2[C@@H](c2ccc(OCCOC(=O)[C@H]3C[C@H]4C(=O)N[C@@H](CC(C)C)C(=O)N4[C@H]3c3cccc(OCCO)c3)cc2)[C@]12C(=O)Nc1ccc(I)cc12,inactive
12,OC[C@H]1COc2ccccc2O1,inactive
13,COc1ccc2c3c([nH]c2c1)[C@H](CO)N(C[C@]13CCN(CC1)CC1CCCCC1)C(=O)Nc1cccc(c1)F,inactive
14,CC1(C)SC2C(NC(=O)C(N)c3ccc(O)cc3)C(=O)N2C1C(=O)O (stereo not drawn),active
15,Cc1noc(C)c1S(=O)(=O)Nc1ccc2c(c1)C(=O)N([C@@H](C)CO)C[C@@H](C)[C@@H](CN(C)C(=O)NC(C)C)O2,inactive
16,C[C@@H]1CCCCO[C@@H](CN(C)C(=O)Nc2ccccc2)[C@@H](C)CN([C@@H](C)CO)C(=O)c2cc(NC(=O)Nc3ccc(C(F)(F)F)cc3)ccc2O1,inactive
17,O=C(N[C@H](c1ccc(F)cc1)c1ccc2ccccc2n1)C1CCN(Cc2ccc3ccccc3n2)CC1,inactive
18,C[C@@H]1CCCCO[C@H](CN(C)CC2CCCCC2)[C@H](C)CN([C@@H](C)CO)C(=O)c2cc(NC(=O)Nc3ccc(C(F)(F)F)cc3)ccc2O1,inactive
19,COc1ccc(NC(=O)Nc2ccc3c(c2)C(=O)N([C@H](C)CO)C[C@@H](C)[C@H](CN(C)CC2CC2)OCCCC[C@@H](C)O3)cc1,inactive
20,CC(C)NC(=O)N(C)C[C@H]1Oc2ccc(NC(=O)Cc3ccccc3)cc2C(=O)N([C@H](C)CO)C[C@@H]1C,inactive
21,C[C@H](CO)N1C[C@H](C)[C@H](CN(C)C(=O)Cc2cccnc2)Oc2cc(-c3cncnc3)ccc2S1(=O)=O,inactive
22,C[C@@H]1CN([C@H](C)CO)C(=O)Cc2cc(NC(=O)Nc3ccc(C(F)(F)F)cc3)ccc2O[C@@H]1CN(C)C(=O)Nc1cccc2ccccc12,inactive

row,Compound,growth inhibition call
1,c1ccc(Nc2nc(-c3ccccc3)nc3ccccc23)cc1,inactive
2,COc1cc(C=Cc2ccc(O)cc2)cc(OC)c1,active
3,C1CCC(C(C[C@H]2CCCCN2)C2CCCCC2)CC1,active
4,Cc1noc(C)c1S(=O)(=O)Nc1ccc2c(c1)CC(=O)N([C@H](C)CO)C[C@@H](C)[C@@H](CN(C)Cc1ccncc1)O2,inactive
5,C[C@@H]1CCCCO[C@H](CN(C)C(=O)CCC(F)(F)F)[C@H](C)CN([C@H](C)CO)C(=O)c2cc(NS(=O)(=O)c3cccs3)ccc2O1,inactive
6,Cc1noc(C)c1NC(=O)N(C)C[C@H]1Oc2ccc(NS(=O)(=O)c3ccccc3)cc2C(=O)N([C@@H](C)CO)C[C@H]1C,inactive
7,C[C@H]1CN([C@@H](C)CO)C(=O)CCCn2nncc2CO[C@H]1CN(C)C(=O)Nc1ccc(C(C)(C)C)cc1,inactive
8,Cc1ncc[nH]1,inactive
9,C[C@H]1OC(=O)c2c(O)ccc(O)c2[C@H]1O,inactive
10,O=C(O)P(=O)(O)O,active
11,CCCN(CCC)[NH2+][O-],inactive
12,C[C@@H]1CCCCO[C@@H](CN(C)S(=O)(=O)c2ccc(F)cc2)[C@@H](C)CN([C@@H](C)CO)C(=O)c2cc(NC(=O)Cc3ccccc3)ccc2O1,inactive
13,COc1cc(Cc2cc3c(c(CCc4ccccc4)n2)[Si](C(C)C)(C(C)C)OC3)cc(OC)c1OC,inactive
14,CO[C@@H](CN(C)C(=O)C1CCOCC1)[C@@H](C)CN(C(=O)Nc1ccc(C(F)(F)F)cc1)[C@H](C)CO,active
15,C[C@@H]1CN([C@@H](C)CO)C(=O)Cc2cc(NC(=O)CCN3CCOCC3)ccc2O[C@@H]1CN(C)S(=O)(=O)c1ccc(Cl)cc1,inactive
16,Cc1ccc(S(=O)(=O)Nc2ccc3c(c2)C(=O)N([C@H](C)CO)C[C@H](C)[C@H](CN(C)S(=O)(=O)c2ccc(F)cc2)OCCCC[C@@H](C)O3)cc1,inactive
17,COc1ccccc1NC(=O)C1=C(C)N=C(SCC(=O)Nc2ccccc2[N+](=O)[O-])C(C#N)[C@@H]1c1ccccc1F (stereo partly drawn),inactive
18,O=C1O[C@H](c2ccccc2)[C@H](c2ccccc2)N2[C@H]1[C@@H](C(=O)O)[C@]1(C(=O)Nc3ccc(Cl)cc31)[C@H]2c1ccc(F)cc1,active
19,CC(C)NC(=O)N(C)C[C@@H]1Oc2ccc(NC(=O)Cc3ccccc3)cc2CC(=O)N([C@H](C)CO)C[C@@H]1C,inactive
20,Cc1cc(C)n([C@@H](CC(=O)O)C(=O)O)n1,inactive
21,C[C@H](CO)N1C[C@H](C)[C@H](CN(C)Cc2ccc(C(F)(F)F)cc2)Oc2ccc(NS(=O)(=O)c3ccc(Cl)cc3)cc2C1=O,inactive
